This excerpt belongs to a sample that is enriched for the strongest signals.
Legend:
Assay in all cases: glycan array binding signal (z-score within array); higher = stronger binding
[1] = target: Neu5Ac(a2-8)Neu5Ac(a2-8)Neu5Ac(a2-3)[GalNAc(b1-4)]Gal(b1-4)Glc; details: glycan notation: IUPAC condensed, linker removed; mutation: G182A
How it was run: (§1)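 Glycan array data came from 3228 arrays in the Consortium for Functional Glycomics database, and only arrays with an available protein sequence were kept. Glycan names were put into IUPAC-condensed notation, and columns mapping to the same glycan were averaged. The binding signal is a within-array Z-score, averaged across arrays of one protein sequence run at different concentrations or buffers and across linkers. A negative Z-score can be read as non-binding.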

[2] = target: Neu5Ac9Ac(a2-6)Gal(b1-4)GlcNAc; details: glycan notation: IUPAC condensed, linker removed; mutation: G182A
How it was run: as §1

Neu5Gc(a2-3)Gal(b1-4)Glc = details: glycan notation: IUPAC condensed, linker removed; mutation: G182A
How it was run: as §1

Fuc(a1-2)Gal(b1-4)GlcNAc = details: glycan notation: IUPAC condensed, linker removed; mutation: K348A
How it was run: as §1

[3] = target: Fuc(a1-2)Gal(b1-4)[Fuc(a1-3)]GlcNAc(b1-3)Gal(b1-4)[Fuc(a1-3)]GlcNAc(b1-3)Gal(b1-4)[Fuc(a1-3)]GlcNAc; details: glycan notation: IUPAC condensed, linker removed; mutation: K348A
How it was run: as §1

[4] = target: Fuc(a1-2)[Gal(a1-3)]Gal(b1-4)[Fuc(a1-3)]GlcNAc; details: glycan notation: IUPAC condensed, linker removed; mutation: K348A
How it was run: as §1

[5] = target: Fuc(a1-2)[GalNAc(a1-4)]Gal(b1-4)GlcNAc; details: glycan notation: IUPAC condensed, linker removed; mutation: K348A
How it was run: as §1

Fuc(a1-3)GlcNAc = details: glycan notation: IUPAC condensed, linker removed; mutation: K348A
How it was run: as §1

[6] = target: Fuc(a1-3)[Gal(b1-4)]GlcNAc(b1-2)Man(a1-3)[Fuc(a1-3)[Gal(b1-4)]GlcNAc(b1-2)Man(a1-6)]Man(b1-4)GlcNAc(b1-4)GlcNAc; details: glycan notation: IUPAC condensed, linker removed; mutation: K348A
How it was run: as §1

[7] = target: Fuc(a1-3)[Gal(b1-4)]GlcNAc(b1-4)Gal(b1-4)[Fuc(a1-3)]GlcNAc; details: glycan notation: IUPAC condensed, linker removed; mutation: K348A
How it was run: as §1

[8] = target: Fuc(a1-3)[Gal(b1-4)]GlcNAc6S; details: glycan notation: IUPAC condensed, linker removed; mutation: K348A
How it was run: as §1

[9] = target: Gal(b1-3)[Neu5Ac(b2-6)]GalNAc; details: glycan notation: IUPAC condensed, linker removed; mutation: K348A
How it was run: as §1

[10] = target: Gal(b1-4)GalNAc(a1-3)[Fuc(a1-2)]Gal(b1-4)GlcNAc; details: glycan notation: IUPAC condensed, linker removed; mutation: K348A
How it was run: as §1

[11] = target: Gal(b1-4)GlcNAc(b1-3)[Gal(b1-4)GlcNAc(b1-6)]Gal(b1-4)GlcNAc; details: glycan notation: IUPAC condensed, linker removed; mutation: K348A
How it was run: as §1

[12] = target: Gal(b1-4)GlcNAc(b1-6)GalNAc; details: glycan notation: IUPAC condensed, linker removed; mutation: K348A
How it was run: as §1

GalNAc(b1-4)GlcNAc = details: glycan notation: IUPAC condensed, linker removed; mutation: K348A
How it was run: as §1

Glc(a1-4)Glc = details: glycan notation: IUPAC condensed, linker removed; mutation: K348A
How it was run: as §1

Glc(b1-4)Glc = details: glycan notation: IUPAC condensed, linker removed; mutation: K348A
How it was run: as §1

[13] = target: GlcNAc(b1-3)[GlcNAc(b1-6)]Gal(b1-4)GlcNAc; details: glycan notation: IUPAC condensed, linker removed; mutation: K348A
How it was run: as §1

[14] = target: Man(a1-2)Man(a1-2)Man(a1-6)[Man(a1-3)]Man; details: glycan notation: IUPAC condensed, linker removed; mutation: K348A
How it was run: as §1

[15] = target: Man(a1-2)Man(a1-3)[Man(a1-2)Man(a1-6)]Man; details: glycan notation: IUPAC condensed, linker removed; mutation: K348A
How it was run: as §1

[16] = target: Man(a1-2)Man(a1-3)[Man(a1-2)Man(a1-6)]Man(a1-6)[Man(a1-2)Man(a1-2)Man(a1-3)]Man; details: glycan notation: IUPAC condensed, linker removed; mutation: K348A
How it was run: as §1

[17] = target: Man(a1-3)[Man(a1-6)]Man(a1-6)[Man(a1-2)Man(a1-3)]Man(b1-4)GlcNAc(b1-4)GlcNAc; details: glycan notation: IUPAC condensed, linker removed; mutation: K348A
How it was run: as §1

[18] = target: Man(a1-3)[Man(a1-6)]Man(a1-6)[Man(a1-3)]Man; details: glycan notation: IUPAC condensed, linker removed; mutation: K348A
How it was run: as §1

[19] = target: Neu5Ac(a2-3)Gal(b1-3)GalNAc(b1-4)[Neu5Ac(a2-3)]Gal(b1-4)Glc; details: glycan notation: IUPAC condensed, linker removed; mutation: K348A
How it was run: as §1

[20] = target: Neu5Ac(a2-3)Gal(b1-3)[Fuc(a1-4)]GlcNAc(b1-3)Gal(b1-4)[Fuc(a1-3)]GlcNAc; details: glycan notation: IUPAC condensed, linker removed; mutation: K348A
How it was run: as §1

[21] = target: Neu5Ac(a2-3)Gal(b1-4)[Fuc(a1-3)]GlcNAc(b1-3)Gal; details: glycan notation: IUPAC condensed, linker removed; mutation: K348A
How it was run: as §1

[22] = target: Neu5Ac(a2-3)Gal(b1-4)[Fuc(a1-3)]GlcNAc(b1-6)[Gal(b1-3)]GalNAc; details: glycan notation: IUPAC condensed, linker removed; mutation: K348A
How it was run: as §1

Neu5Ac(a2-6)Gal(b1-4)Glc = details: glycan notation: IUPAC condensed, linker removed; mutation: K348A
How it was run: as §1

[23] = target: Neu5Gc(a2-3)Gal(b1-3)[Fuc(a1-4)]GlcNAc; details: glycan notation: IUPAC condensed, linker removed; mutation: K348A
How it was run: as §1

Binder	glycan array binding signal (z-score) [1]	glycan array binding signal (z-score) [2]	glycan array binding signal (z-score) (Neu5Gc(a2-3)Gal(b1-4)Glc)	glycan array binding signal (z-score) (Fuc(a1-2)Gal(b1-4)GlcNAc)	glycan array binding signal (z-score) [3]	glycan array binding signal (z-score) [4]	glycan array binding signal (z-score) [5]	glycan array binding signal (z-score) (Fuc(a1-3)GlcNAc)	glycan array binding signal (z-score) [6]	glycan array binding signal (z-score) [7]	glycan array binding signal (z-score) [8]	glycan array binding signal (z-score) [9]	glycan array binding signal (z-score) [10]	glycan array binding signal (z-score) [11]	glycan array binding signal (z-score) [12]	glycan array binding signal (z-score) (GalNAc(b1-4)GlcNAc)	glycan array binding signal (z-score) (Glc(a1-4)Glc)	glycan array binding signal (z-score) (Glc(b1-4)Glc)	glycan array binding signal (z-score) [13]	glycan array binding signal (z-score) [14]	glycan array binding signal (z-score) [15]	glycan array binding signal (z-score) [16]	glycan array binding signal (z-score) [17]	glycan array binding signal (z-score) [18]	glycan array binding signal (z-score) [19]	glycan array binding signal (z-score) [20]	glycan array binding signal (z-score) [21]	glycan array binding signal (z-score) [22]	glycan array binding signal (z-score) (Neu5Ac(a2-6)Gal(b1-4)Glc)	glycan array binding signal (z-score) [23]
Gal 3 (Homo sapiens), P17931 (protein) MADNFSLHDALSGSGNPNPQGWPGAWGNQPAGAGGYPGASYPGAYPGQAPPGAYPGQAPPGAYHGAPGAYPGAPAPGVYPGPPSGPGAYPSSGQPSAPGAYPATGPYGAPAGPLIVPYNLPLPGGVVPRMLITILGTVKPNANILDFQRGNDVAFHFNPRFNENNRRVIVCNTKLDNNWAREERQSVFPFESGKPFKIQVLVEPDHFKVAVNDAHLLQYNHRVKKLNEISKLGISGDIDLTSASYTMI	-0.167	-0.189	-0.195																											
Surfactant Protein D (Human); Neck + Carbohydrate Recognition Domain (NCRD) (Homo sapiens) (protein) MLLFLLSALVLLTQPLGYLEAEMKTYSHRTMPSACTLVMCSSVESGLPGRDRDGREGPRGEKGDPGLPGAAGQAGMPGQAGPVGPKGDNGSVGEPGPKGDTGPSGPPGPPGVPGPAGREGALGKQGNIGPQGKPGPKGEAGPKGEVGAPGMQGSAGARGLAGPKGERGVPGERGVPGNTGAAGSAGAMGPQGSPGARGPPGLKGDKGIPGDKGAKGESGLPDVASLRQQVEALQGQVQHLQAAFSQYKKVELFPNGQSVGEKIFKTAQFVKPFTEAQLLCTQAGGQLASPRSAAENAALQQLVVAKNEAAFLSMTDSKTEGKFTYPTGESLVYSNWAPGEPNDDGGSEDCVEIFTNGKWNDRACGEARLVVCEF				-0.173	-0.151	-0.148	-0.151	-0.116	-0.176	-0.134	-0.17	-0.09	-0.175	-0.175	-0.173	-0.165	-0.171	-0.16	-0.177	8.57	7.38	8.69	6.04	6.52	-0.156	0.451	-0.173	-0.015	-0.17	-0.149

From the supplement of paper PMC8728848
